# High-throughput results as filed in PubChem.
# Only some compounds are listed: those with a hit (about 2.8% of all), similar ones and a draw of the others.
# POLK inh – qHTS for Inhibitors of Polymerase Kappa. AID 588579, 2011. Potency, µM (titrated, usually from 107 µM), inactives show at the top dose activity, negative = inhibition, usual class: inhibitors. purified Pol kappa, fluorescent DNA synthesis assay, 10 min. DNA polymerase kappa (Homo sapiens), Q9UBT6. 400,000 compounds, 0.53% hits; further: potency means the concentration at half of the fitted maximal effect; on the % scale 0 is the no-effect control and ±100 the full control effect
#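 Kinetic fluorescence readout at 0 and 10 min followed reaction start with substrate at 50 nM final. Beforehand, enzyme (10 nM Pol kappa) stood 15 min with compound at room temperature; buffer-only wells were negative controls.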
# Pol iota inh – qHTS for Inhibitors of Polymerase Iota; 390,000 compounds, 1% hits; Pol iota fluorescent replication assay, 10 min; Potency, µM (highest dose often 115 µM), for inactives: top-dose activity, negative = inhibition, usual class: inhibitors; further: potency means the concentration at half of the fitted maximal effect
#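 Fluorescent replication assay read twice, at 0 min and 10 min after adding 50 nM (final) substrate. Enzyme (10 nM) and compounds were first incubated 15 min at room temperature; enzyme-free buffer wells were negative controls.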
# PI5P4Ka inh – qHTS for Inhibitors of phosphatidylinositol 5-phosphate 4-kinase (PI5P4K); Phosphatidylinositol 5-phosphate 4-kinase type-2 alpha (Homo sapiens), P48426; PI5P4Kalpha enzyme, ADP-Glo luminescence, 60 min; hits give low values; max response, %; 330,000 compounds, 1.2% hits; active means max response of -50% or lower; inconclusive means between -30% and -50%; inactive means -30% or higher; further: value at the top dose of about 77 µM; on the % scale 0 is the no-effect control and ±100 the full control effect
# Target sequence (P48426 whole entry, looked up): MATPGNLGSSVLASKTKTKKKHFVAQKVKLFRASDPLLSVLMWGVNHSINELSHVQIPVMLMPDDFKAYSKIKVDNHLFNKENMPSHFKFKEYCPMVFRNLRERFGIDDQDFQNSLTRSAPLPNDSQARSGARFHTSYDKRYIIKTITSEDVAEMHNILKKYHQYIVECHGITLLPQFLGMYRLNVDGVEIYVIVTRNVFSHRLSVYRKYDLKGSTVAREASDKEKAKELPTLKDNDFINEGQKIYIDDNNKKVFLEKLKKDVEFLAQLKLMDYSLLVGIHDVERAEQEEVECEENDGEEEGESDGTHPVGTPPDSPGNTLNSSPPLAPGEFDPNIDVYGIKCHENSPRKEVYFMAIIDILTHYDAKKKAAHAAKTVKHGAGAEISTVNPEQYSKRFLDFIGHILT
#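 qHTS, 1536-well: enzyme/substrate mix, compound by pin tool, 5 microM ATP final; RT 60 min; ADP-Glo reagents 1 (45 min) then 2 (30 min); luminescence.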
# POLH inh – qHTS for Inhibitors of Polymerase Eta. AID 588591, 2011. recombinant Pol eta, fluorescent DNA replication assay. Potency, µM (doses to about 114 µM), inactives show at the top dose activity change, negative = inhibition, usual class: inhibitors. 390,000 compounds, 1.2% hits. DNA polymerase eta (Homo sapiens), Q9Y253; further: potency means the concentration at half of the fitted maximal effect; on the % scale 0 is the no-effect control and ±100 the full control effect
#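 Pol eta at 10 nM preincubated with compounds 15 min at room temperature; reaction started with fluorescent substrate (50 nM final) and read kinetically at 0 and 10 min.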
# POLB inh – qHTS Assay for Inhibitors of DNA Polymerase Beta; P06746; Pol beta primer extension/strand displacement, fluorescence kinetic; Potency, µM (titrated, usually from 114 µM), without a hit: at the highest dose activity change, negative = inhibition, actives largely listed as inhibitors; 340,000 compounds, 1.3% hits; AID 485314, 2010; further: potency means the concentration at half of the fitted maximal effect; on the % scale 0 is the no-effect control and ±100 the full control effect
#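 Curves were derived by four-parameter Hill fits of normalized qHTS data. The kinetic fluorescent primer-extension read was taken at 0 and 10 min after 50 nM substrate, following a 15 min room-temperature preincubation of 10 nM enzyme with compounds.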
# WRN inhibitor – qHTS for Inhibitors of WRN Helicase; Bifunctional 3'-5' exonuclease/ATP-dependent helicase WRN (Homo sapiens), Q14191; WRN helicase unwinding, fluorescent forked duplex, kinetic; Potency, µM (top dose mostly 114 µM), for inactives: at the top dose activity change, negative = inhibition, hits mostly inhibitors; 360,000 compounds, 0.46% hits; further: potency means the concentration at half of the fitted maximal effect; on the % scale 0 is the no-effect control and ±100 the full control effect; nearly all actives have a fitted effect of over 55% in size
#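 Primary qHTS, 1536-well format. 20 nM WRN + compound, 15 min RT; start with 100 nM forked fluorophore/quencher duplex, 2 mM ATP (final); kinetic read ex 525/em 598 nm.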
# Starred values were filed as active, the others as inactive; ? = inconclusive; / = no result given; ! = not active in a repeat; [ ] = another dose, or the depositor's remark. Unless noted, the call rests on the fitted dose curve; in most records, active means well fitted curve in the direction sought with a large enough effect; inconclusive means small, poorly fitted or top-dose-only effect, or another doubt; inactive means no such curve, though single readings can be large; an effect the other way counts as inactive or inconclusive.
SMILES,POLK inh,Pol iota inh,PI5P4Ka inh,POLH inh,POLB inh,WRN inhibitor
CN(c1ccc(Cl)cc1)c1cc2c(c3c1ccn3C)C1CCC2O1 (centres undefined),/,/,19.6,/,/,-5.3%
CCOC(=O)c1[nH]c(C)c(CCC(=O)NC(C)c2ccccc2)c1C (centres undefined),-4.8%[60.1 µM],6.4%,/,3.2%,17.4%,/
c1ccc2c(NCCc3c[nH]c4ccccc34)c3ccccc3nc2c1,-3.4%,?,-8.3,?,12.6µM*,25.1µM*
O=C(OCc1cc(=O)n2nc(-c3cccs3)sc2n1)c1ccccc1Br,-25.4%,?,/,79.4µM*,20µM*,/
COC(=O)C1CC2=C(CCCC2=O)N(Cc2ccccc2)C1=O (centres undefined),5.1%,12.3%,0.2,-9.1%,/,5.9%
Cc1cc(-c2ccccc2)nc(Nc2nc3c(C)cccc3c(=O)[nH]2)n1,-2.6%,16.8%,0.9,44.7µM*,/,-3.8%
COc1ccc(NC(=O)C2CC(c3c(F)cccc3Cl)=NO2)cc1OC (centres undefined),6.2%,25.9%,1.8,89.1µM*,5.0%,-6.6%[11.6 µM]
Cc1ccc(S(=O)(=O)N(C)C)cc1NC(=O)c1cc(-c2ccco2)nc2ccccc12,?,20µM*,-56.0*,?,-0.5%,?
COc1ccccc1NC(=O)CSc1nc(-c2ccccc2F)nc2cc(=O)[nH]n12,-2.2%,?,/,-14.5%,?,/
O=C(O)CCN1C(=O)/C(=C\c2ccc(-c3nc4ccccc4s3)o2)SC1=S,-23.9%,-19.1%,-27.5,2.51µM*,?,?
COc1ccc(C=C2SC(=S)NC2=O)c(OC)c1OC,-16.0%,-20.1%,-63.5*,?,/,?
O=c1c2ccccc2sn1-c1ccc(Cl)cc1,/,/,-99.5*,0.3%,/,-3.1%
CC1(C)Cc2c(C#N)c(N3CCN(C(=O)c4ccccc4)CC3)nc(-c3ccco3)c2CS1,-22.1%,?,?,31.6µM*,28.2µM*,?
CC(=O)c1cccc(-n2c(CCC(=O)O)ccc2-c2cccs2)c1,-33.7%,50.1µM*,/,?,?,?
C[C@H](CO)N1C[C@H](C)[C@@H](CN(C)C(=O)NC2CCCCC2)Oc2ccc(NS(=O)(=O)c3ccc(F)cc3)cc2C1=O,-7.5%,35.5%,7.3,-13.2%,/,-4.2%
c1cc2cc(CNc3nc(NCC4CC4)nc4ccsc34)ccc2o1,/,/,?,/,/,-0.6%
O=c1oc2ccc3ccccc3c2cc1-c1nnc(Nc2cccc(F)c2)s1,-2.9%,16.4%,/,-9.7%,-0.4%,/
O=[N+]([O-])c1cccc(S(=O)(=O)Nc2nc3ccccc3nc2Nc2cccc(S(=O)(=O)N3CCCCC3)c2)c1,4.9%[60.1 µM],11.3%,?,?,?,?
O=C(Nc1nc2c(F)cccc2s1)c1ccco1,15.8%,4.1%,-3.6,-10.0%,0.9%,0.7%
CC(NC(=O)c1cnc2ccccc2n1)c1ccccc1 (centres undefined),-4.8%,89.6%,-5.8,-1.4%,5.7%,-17.4%
O=c1c(Cl)c(Cl)cnn1Cc1nnc(-c2ccc(Cl)cc2)o1,-39.0%,39.8µM*,-57.8*,50.1µM*,39.8µM*,-13.6%[11.6 µM]
CCOc1cc2c(C#N)c(N3CCOCC3)nc(N)c2c(N)n1,-4.7%,-3.5%,-7.0,-1.9%,81.9%,-5.0%
N#CC1=C(N)SC(N)=C(C#N)C1CCc1ccccc1,?,20.8%,-83.9*,1.7%,-20.1%,-29.8%
Cc1ccccc1NC(=O)/C(C#N)=C/c1ccc(-c2ccc(Cl)c(C(=O)O)c2)o1,?,?,-29.0,31.6µM*,?,?
Cc1cc(NC(=O)CSc2nnc(-c3cccc(F)c3)n2N)no1,-5.3%,70.8µM*,-22.5,-18.9%,/,-4.6%
SMILES,POLK inh,Pol iota inh,PI5P4Ka inh,POLH inh,POLB inh,WRN inhibitor
CCn1cc(C(=O)O)c(=O)c2cc(F)c(N3CCN(C(=O)Nc4ccccc4)CC3)cc21,-1.9%,-0.7%[58.9 µM],/,-7.8%,-11.7%,3.6%
O=C(CNC(=O)C1CCCCC1)OCCOc1ccccc1,1.0%,51.9%,/,/,/,/
COc1cccc(C(=O)NNC(=O)C(=O)Nc2ccc(C)c(Cl)c2)c1,-13.3%,6.6%,7.8,-12.4%,79.4µM*,-5.4%
O=C1c2cccc3cccc(c23)C(=O)N1CCN1CCN(C(=S)Nc2ccc(F)cc2)CC1,/,/,/,/,5.0%,/
CCOC(=O)c1sc(NC(=O)C2CCCO2)c(C(=O)OCC)c1C (centres undefined),/,/,/,/,14.1µM*,/
O=C(Nc1nc2c(Cl)cccc2s1)c1ccc([N+](=O)[O-])o1,-13.3%,30.8%,-4.9,50.1µM*,3.8%,-30.0%
COc1ccc(-n2cccc2/C=C2/NC(=O)N(c3cccc(Cl)c3)C2=O)cc1,-2.0%,18.1%,-11.6,-1.4%,17.9%,-5.8%
O=[N+]([O-])c1ccc2c(c1)C=CC2,79.4µM*,79.4µM*,/,/,/,/
Cc1ccc(/C=C2\SC(=S)N(NS(=O)(=O)c3ccc(C)cc3)C2=O)cc1,-7.1%,6.5%,-19.9,?,79.4µM*,-8.7%[11.6 µM]
COc1cc(C=O)ccc1OCCOCCOc1ccc(Cl)cc1Cl,-9.8%,-0.8%,-1.4,-16.6%,/,-18.5%
O=C(NCC(c1ccc2c(c1)OCO2)N1CCOCC1)C(=O)Nc1ccc(Cl)cc1 (centres undefined),-0.9%[60.1 µM],-2.8%,/,-0.9%,?,/
CC(=O)C1=C(O)C(=O)N(CCc2c[nH]c3ccccc23)C1c1ccco1 (centres undefined),-11.3%,?,-4.6,-15.9%,31.6µM*,-6.2%
O=C(O)c1ccccc1-c1ccccc1C(=O)Nc1ccc2c(c1)[nH]c(=O)c1ccccc12,-10.0%,232.0%,?,50.1µM*,12.0%,-32.9%
CN(C)CCNC(=O)c1cccc2nc3c(ccc4ccccc43)nc12,?,79.4µM*,20.8,?,/,?
COc1ccc(NC(=O)CSc2nc(-c3ccco3)nc3cc(=O)[nH]n23)cc1,?,79.4µM*,/,?,25.1µM*,/
COc1ccccc1NC(=O)c1ncn(-c2ccccc2)n1,-7.2%,89.1µM*,/,/,5.4%,/
C=CC[n+]1c(/C=C2\C=Cc3cc(C)ccc3N2CC)ccc2ccccc21,?,?,-11.9,?,31.6µM*,50.1µM*
O=C(O)c1cccc(S(=O)(=O)Nc2cccc(S(=O)(=O)N3CCCC3)c2)c1,-13.5%,-17.4%,5.7,?,/,-2.9%
Oc1ccc(-c2nc(-c3ccc(O)c(O)c3)cs2)cc1,?,?,?,?,39.8µM*,?
Cc1nc(-n2nc(C)c(Cc3ccccc3Cl)c2C)sc1C(=O)N1CCC(C)CC1,7.6%,-5.2%,/,10.7%,?,/
CCNC(=O)C1(C)CCCN(C(=O)c2ccnc(Cl)c2)C1 (centres undefined),/,/,-2.1,/,/,1.4%
CSc1cccc(NC(=O)/C=C/c2ccco2)c1,?,?,-58.1*,79.4µM*,31.6µM*,-11.4%[11.6 µM]
